Results on 52 compounds are retold here after ChEMBL document CHEMBL4513216, “Probing the Open Global Health Chemical Diversity Library for Multistage-Active Starting Points for Next-Generation Antimalarials” (ACS Infect Dis, 2020).

Each structure is given as a SMILES string. Out of some 68,000 compounds screened, about 2,700 (4%) showed an effect of 50% or more. The list comes from a sample in which strong results are over-represented; it also holds similar structures and randomly drawn compounds.

The assay concerns Plasmodium berghei. Nature of the assay: Screen against P. berghei liver stage (PbLuc), transformed with Luciferase, at 2uM. Type of assay: functional, HepG2. Conditions: tested at 2 uM.
As for `CC(C)NC(=O)N1CCc2onc(C(=O)NCCN(C)C)c2C1`, the INHIBITION is 42.62%.

In the case of `O=C(c1cccc(C2CCNC2)c1)N1CCC(c2ccncc2)CC1` (configuration not stated), the INHIBITION is -0.41%.

`Cc1nc(C(=O)N2CCN(C(C)c3ccccc3F)CC2)cs1` (configuration not stated): the INHIBITION is listed as 19.06%.

Consider `O=C(C1CCOCC1)N1CCc2ncc(CN3CCCC3)n2CC1`, for which the INHIBITION was -9.48%.

On to `COc1ccccc1C(=O)Nc1ccc(OC2CCN(C)CC2)cc1`, for which the INHIBITION is 56.93%.

Consider `Cc1nc(C2CCCN(C(=O)c3c[nH]c(C(C)C)n3)C2)no1` (configuration not stated), for which the INHIBITION is listed as 13.3%.

On to `CS(=O)(=O)Cc1ccc(CNC(=O)c2cccnc2O)cc1`, for which the INHIBITION is -4.5%.

Turning to `CCC1CCCCN1C(=O)c1ccnc(N(C)C)c1` (configuration not stated), the INHIBITION is given as 16.84%.

Consider `CC1N(CC2CC2)C(=O)COC12CCN(C(=O)c1cccs1)CC2` (configuration not stated), for which the INHIBITION is 32.04%.

Turning to `O=c1[nH]nc2nc(N3CCOCC3)ccn12`, the INHIBITION is given as -60.22%.

`O=C(O)c1ccccc1-n1cnc(CN2CCc3ccccc3C2)c1`: the INHIBITION came to 51.03%.

With `CN(CCCOc1ccc(F)cc1)Cc1nc2c(cnn2C)c(=O)[nH]1`, the INHIBITION is given as -45.72%.

Consider `Cc1ccc(SCCN(C)C(=O)c2cn(C3CCC(N)CC3)nn2)cc1` (configuration not stated), for which the INHIBITION came to 40.47%.

Consider `O=C(Nc1ncc[nH]1)c1cc(-c2cccnc2)n[nH]1`, for which the INHIBITION stood at -36.68%.

`N[C@H]1CN(C(=O)Cc2cc(F)cc(Cl)c2)C[C@@H]1C1CC1`: the INHIBITION stood at 55.39%.

As for `COCCO[C@H]1CCN(C(=O)c2ccoc2C)[C@H]1Cc1cnn(C)c1`, the INHIBITION is recorded as 5.35%.

As for `O=c1[nH]c2cc3c(cc2cc1CN1CCCC1c1ccccn1)OCO3` (configuration not stated), the INHIBITION is -8.01%.

As to `COc1cc(C(=O)N2CCCC2CC(=O)c2cnn(C)c2)ccc1F` (configuration not stated), the INHIBITION came out at 64.2%.

As to `Cc1nc(CO[C@H]2CN(C(=O)c3cccn3C)[C@@H]3COC[C@H]23)cs1`, the INHIBITION was 36.75%.

Consider `CCS(=O)(=O)CCCOc1nc(-c2ccccc2Cl)no1`, for which the INHIBITION is listed as -5.27%.

Turning to `CCc1nccn1CCC(=O)N1CCN(c2ccccc2C)CC1C` (configuration not stated), the INHIBITION is listed as -12.03%.

As to `Cc1ccc(C(=O)NCCN2CCOCC2)cc1N(C)S(C)(=O)=O`, the INHIBITION came out at 70.2%.

Turning to `O=C(CN1C(=O)c2ccccc2C1=O)N1CCOC2(CCOCC2)C1`, the INHIBITION is given as 13.46%.

As to `Cc1nnc(CNC(C)c2cc(C)c(F)c(C)c2)s1` (configuration not stated), the INHIBITION is listed as 31.51%.

With `N#Cc1cccc(N2CCC3(CCC(=O)N(CCCO)C3)CC2)n1`, the INHIBITION is given as 58.18%.

For the compound `CC(C)c1nnc2n1CCN(C(=O)c1ccc3c(c1)CCC3)C2`, the INHIBITION came to 9.17%.

For the compound `CN1CCC(N(C)C(=O)CCc2ccc(F)c(F)c2)C1=O` (configuration not stated), the INHIBITION is reported as 20.14%.

On to `CC(C)N1CCc2c(CN(C)Cc3ccco3)cncc2C1`, for which the INHIBITION is given as 16.48%.

For `CC(C)(C)C(=O)N1CCC(n2nc(-c3ccco3)ccc2=O)CC1`, the INHIBITION was found to be 17.8%.

With `Cc1occc1C(=O)N1CCC2(CCC(=O)N(CC(N)=O)C2)CC1`, the INHIBITION was -26.32%.

On to `CNc1ccnc(N2C[C@H]3CC[C@@H](C2)N(CCOC)C3=O)n1`, for which the INHIBITION worked out at 40.51%.

Regarding `Cc1ccc(CN2C(=O)CCC23CCC(NC2CCOC2)CC3)cc1` (configuration not stated), the INHIBITION is on record as 29.85%.

`CC1CN(CC(=O)NCCc2ccncc2)Cc2ccccc2O1` (configuration not stated): the INHIBITION is 11.9%.

As to `Cn1cccc1C(=O)N1CC2(CCN(C(=O)c3cccnc3)C2)C1`, the INHIBITION was 21.77%.

In the case of `COc1cccc(OC)c1C(C(=O)O)N(C)Cc1c(C)n[nH]c1C` (configuration not stated), the INHIBITION stood at 17.2%.

Regarding `O=C(NC1CCCN(c2ccc(OC(F)F)cc2)C1)c1c[nH]nn1` (configuration not stated), the INHIBITION is 5.48%.

Turning to `COCc1nc(-c2ccnc(N3CCNCC3)n2)no1`, the INHIBITION stood at -8.07%.

In the case of `CCCC(N)CNS(=O)(=O)Cc1cccc(C#N)c1` (configuration not stated), the INHIBITION is 22.07%.

With `CCC(c1nc(CC(C)C)nn1-c1ccccn1)n1cccn1` (configuration not stated), the INHIBITION was -72.12%.

For the compound `Cc1ccc(NC(=O)C2CSCN2C(=O)c2cc[nH]n2)c(C)c1` (configuration not stated), the INHIBITION was -16.12%.

Consider `O=C(CCNC(=O)c1ccccc1N1CCOCC1)NC1CCCC1`, for which the INHIBITION is recorded as 58.76%.

Consider `Cc1nc(COC[C@@H]2CC[C@H]3[C@H](CCN3c3ncccn3)O2)cs1`, for which the INHIBITION is -8.23%.

For `C[C@@H]1CN(C(=O)c2cnc(C3CC3)nc2)CC[C@@]1(O)C1CCOCC1`, the INHIBITION is recorded as 11.63%.

As to `COC1COC2(CCN(Cc3cccc(Cl)c3)CC2)C1` (configuration not stated), the INHIBITION turned out to be 23.81%.

With `CCOCc1ccc(CNC(=O)N2CCC(C(N)=O)C2)cc1` (configuration not stated), the INHIBITION came to 47.23%.

For the compound `Cc1occc1C(=O)N1CCc2ncnc(-c3cnn(C)c3)c2CC1`, the INHIBITION came out at 23.27%.

Regarding `Cc1cccc(C(=O)N2CCCCC2c2nc3cc(F)ccc3[nH]2)n1` (configuration not stated), the INHIBITION turned out to be 65.04%.

As for `Cc1ccc(C)c(OCc2cc(C(=O)N(C)Cc3cnn(C)c3)no2)c1`, the INHIBITION is given as 28.17%.

As to `CC(C)(CNC(=O)Nc1nccs1)N1CCOCC1`, the INHIBITION was determined as 64.2%.

As for `CCOC[C@@H]1CC[C@H]2[C@H](CCN2C(=O)c2ccncc2F)O1`, the INHIBITION is given as 50.61%.

Turning to `COCCNS(=O)(=O)c1ccc(Cl)c(C(=O)N(C)Cc2sccc2C)c1`, the INHIBITION came to 64.37%.

`O=C(CN1CC(c2nc(C3CC3)no2)C1)N1CCOCC1`: the INHIBITION was 56.9%.
